Test results reported in ChEMBL document CHEMBL1157539, “Thousands of chemical starting points for antimalarial lead identification” (Nature, 2010).

Each molecule was assayed on HepG2 (assay: GSK_TCMDC: Percent inhibition of human HepG2 cell line. Test compounds present at 10uM.).
Format: functional

Going from `CN1CCC(NCc2ccc(-c3cccc(S(=O)(=O)NCc4ccccc4)c3)cc2)CC1.O=C(O)C(F)(F)F` to `CN1CCC(N(Cc2ccc(-c3cnc(NCc4ccccc4)nc3)cc2)S(=O)(=O)c2ccccc2)CC1.O=C(O)C(F)(F)F`, the Inhibition falls from 72% to 48%.

Compared with `Cl.FC(F)(F)c1ccc2c(NCCc3ccccc3)ccnc2c1`, `OC(CNc1ccnc(Nc2ccc(Cl)cc2)n1)c1ccc(C(F)(F)F)cc1` (centres undefined) is lower in Inhibition: 14% for the first, 0% for the second.

`Fc1cc(Cl)ccc1Nc1ccnc2cc(-c3ccc(CN4CCCCC4)o3)ccc12` and `C#CCOc1ccccc1CN1CCC(N2CCc3cc(NC(=O)c4cc(C)on4)ccc32)C1` (centres undefined) are the same in Inhibition: 16% for the first, 16% for the second.

First: Cc1cc(N/N=C/c2ccccc2[N+](=O)[O-])c2ccc(F)cc2n1
Second: O=C(CSc1nc(-c2ccccc2Cl)ns1)Nc1cccc(F)c1
The Inhibition of the first is higher: 32% for the first, 0% for the second.

First: CC(C)(C)CCOC(=O)N1CCc2c(cc(O)c(O)c2Cl)C(c2ccc(O)cc2)C1 (centres undefined)
Second: CCc1cn(C)c2c(N3CCCC3=O)cc(C(=O)N[C@@H](Cc3ccccc3)[C@H](O)CNC(C)(C)c3cccc(OC)c3)cc12
The Inhibition of the first is lower: 2% for the first, 9% for the second.

Going from `NC(=O)c1cccc(C(=O)Nc2cccc(-c3csc(-c4nc5ccccc5[nH]4)c3)c2)c1` to `O=C(Nc1ccc(-c2cccc(-c3nc4cc(C(F)(F)F)ccc4[nH]3)c2)cc1)Nc1ccc(Cl)c(Cl)c1`, the Inhibition rises from 16% to 42%.

Compared with `Cc1n[nH]c2cc(Nc3nccc(Nc4ccc(Oc5ccccc5)cc4)n3)ccc12.Cl`, `Cc1cc(=O)c(-c2ccc(Oc3ccc(C(F)(F)F)cc3)cc2)c(C)n1O` is higher in Inhibition: 8% for the first, 18% for the second.

Going from `CCCC(=O)Nc1ccc(OCCCN(Cc2ccccc2C(F)(F)F)c2ccc(C#N)c(C(F)(F)F)c2)cc1` to `CN1CCN(CCCN(Cc2csc(-c3ccc(CNCc4ccccc4)cc3)n2)C(=O)Nc2cccc(Cl)c2)CC1.O=C(O)C(F)(F)F`, the Inhibition rises from 0% to 32%.

First: CCNc1cc(C(=O)N[C@@H](Cc2ccc(F)c(F)c2)[C@H](O)CNCc2cccc(OC)c2)cc(N2CCCCS2(=O)=O)c1.Cl
Second: O=C(Nc1ccc(OC2CCN(Cc3ccc(F)cc3)CC2)c(Cl)c1)c1cccs1.O=C(O)C(F)(F)F
The Inhibition of the first is lower: 4% for the first, 7% for the second.

Compared with `Cc1cccc2nc(-c3ccc(-c4ccc(CNCc5ccccc5)cc4)cc3)[nH]c12.O=C(O)C(F)(F)F`, `CN1CCN(CCCN(Cc2csc(-c3ccc(CNCc4ccccc4)cc3)n2)S(=O)(=O)c2ccccc2Cl)CC1.O=C(O)C(F)(F)F` is higher in Inhibition: 5% for the first, 13% for the second.

First: CNCc1cccc(-c2ccc3ccnc(N)c3c2)c1
Second: CCN(CC)Cc1cccc(-c2cc3c(-c4ccc(C(=O)O)c(C(C)C)c4)ccnc3[nH]2)c1OC.O=C(O)C(F)(F)F
The Inhibition of the first is lower: 20% for the first, 57% for the second.

Compared with `CCOc1ccc(-c2nonc2NC(=O)c2ccccc2Cl)cc1OCC`, `CCOc1ccc2nc(NC(=O)c3csnn3)sc2c1` is higher in Inhibition: 3% for the first, 6% for the second.

First: CS(=O)(=O)O.CSc1ccc2ccccc2c1CCNCCCCNCCc1c(SC)ccc2ccccc12
Second: Cc1ccn2c(N(Cc3ccccc3)C(=O)c3ccc(Cl)c(Cl)c3)c(-c3ccccc3)nc2c1
The Inhibition of the first is higher: 99% for the first, 0% for the second.

First: Cl.O=c1cc(NCCCNCc2sc(Br)nc2Br)[nH]c2ccccc12
Second: COc1cccc(NC(=O)[C@H](C(C)C)n2c(=O)[nH]c3ccccc3c2=O)c1
The Inhibition of the first is higher: 1% for the first, 0% for the second.

Going from `C=CC[C@H](NC(=O)c1ccc(NS(=O)(=O)c2ccc3nc(N)[nH]c(=O)c3c2)cc1)C(=O)OCCCC` to `Cc1ccc(-c2cc(C(=O)Nc3ccc(S(=O)(=O)N4CCCCC4C)cc3)n[nH]2)c(O)c1` (centres undefined), the Inhibition falls from 61% to 37%.

Going from `Cl.O=C(NC1CCC(N2CCN(c3cccc4[nH]ccc34)CC2)CC1)c1cc2cccnc2[nH]1` (centres undefined) to `CC(C)Cn1cc(C2CCN(CCN3CCC(CNC(=O)c4ccc(NC(=O)c5cc(Cl)cc(Cl)c5)cc4)CC3)CC2)c2ccccc21`, the Inhibition rises from 9% to 53%.

Going from `CCc1c(C)c(C#N)c2nc3ccccc3n2c1NCc1ccco1` to `Br.CC(C)(C)c1ccccc1OCCCON1C(=N)N=C(N)NC1(C)C`, the Inhibition rises from 0% to 63%.

First: O=[N+]([O-])c1cc(C(c2ccc(O)c([N+](=O)[O-])c2)C(Cl)(Cl)Cl)ccc1O
Second: Cc1ccc(N)cc1-c1nc(NC2CC(C)(C)NC(C)(C)C2)nc2c1ccc(=O)n2-c1c(F)cccc1F
The Inhibition of the first is higher: 2% for the first, 0% for the second.

Compared with `CN(C)c1ccc2nc(N)nc(N)c2c1Cl.Cl`, `CC1CCCN(Cc2cc(Cl)cc(Cl)c2O)C1` (centres undefined) is lower in Inhibition: 68% for the first, 22% for the second.

`CNC(=O)c1c(NC(=O)c2cccs2)sc2c1CCCC2` was tested, and the Inhibition was 2%.
